# Hits are enriched below; roughly 2.1% of the tested compounds scored in any of these assays.
# TDP43 rescue: rescues yeast growth from TDP-43 toxicity; TDP-43 expressing yeast growth rescue, BacTiter-Glo, 24 h; Potency, µM (titrated, usually from 46.1 µM), for inactives: at the top dose growth rescue (activation), actives largely listed as activators; hit rate 1.8% among 410,000; AID 652104; further: % of control where 0% means no effect; nearly all actives have a fitted effect of over 50% in size
#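 Growth rescue of TDP-43-toxic yeast measured as ATP luminescence (BacTiter-Glo). Cells grown to mid-log in raffinose, induced in galactose at OD600=0.02, exposed to compound 24 hr at 30 deg C.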
# Abeta yeast res: A-beta toxicity reversal in yeast; AID 1347071; yeast expressing A-beta42, growth rescue, OD600, 48 h; response scale: 0% DMSO, 100% iron-clioquinol control; hit rate 0.063% among 410,000; Potency, µM (doses to about 46.1 µM), hits mostly activators; further: nearly all actives have a fitted effect of over 55% in size
#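 Yeast growth medium received pinned compounds, then yeast cells expressing toxic A-beta were added; plates incubated at 30 C for 48 hr. Growth read as absorbance at 600 nm, normalized to DMSO and equimolar FeCl3 plus clioquinol controls.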
# aSyn yeast inh: alpha-synuclein toxicity inhibition in yeast; Yeast expressing alpha-synuclein, growth rescue, BacTiter-Glo, 24 h; Potency, µM (doses to about 46.1 µM), inactives show at the top dose growth rescue (activation), most hits filed as activators; hit rate 0.14% among 370,000; further: % of control where 0% means no effect; nearly all actives have a fitted effect of over 65% in size
#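 Screening used galactose-induced yeast with toxic alpha-synuclein levels, exposed to compound for 24 hr at 30 deg C. Cell growth, read with BacTiter-Glo luminescence, gave the measured signal.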
# FUS yeast rescue: rescues growth of FUS-expressing yeast | S. cerevisiae FUS-expressing, growth rescue, OD600, 24 h | Potency, µM (titrated, usually from 76.6 µM), usual class: activators | hit rate 0.24% among 390,000 | AID 1347120;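 further: plate controls were DMSO vehicle for no effect and reference control for full effect; nearly all actives have a fitted effect of over 55% in size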
#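 Restored growth of FUS-toxic S. cerevisiae, read as 600 nm absorbance after 24 h at 30C in galactose medium (starting OD 0.005). Controls CP55940 and DMSO.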
# Starred values were filed as active, the others as inactive; i = inactive; ? = inconclusive; · = not tested or not shown; [ ] = remark or other dose. The call rests on the fitted dose curve; in most records, active means well fitted curve in the direction sought with a large enough effect; inconclusive means small, poorly fitted or top-dose-only effect, or another doubt; inactive means no such curve, though single readings can be large; an effect the other way counts as inactive or inconclusive. Potency means the concentration at half of the fitted maximal effect.
SMILES,TDP43 rescue,Abeta yeast res,aSyn yeast inh,FUS yeast rescue
C[C@H]1CCC[C@@H](O)CC(=O)c2c(O)cc(O)cc2CC(=O)O1,·,·,·,i
CCOc1cc(N(CC)CC)ccc1/C=C(/C#N)c1nc2ccccc2[nH]1,7.1µM*,i,-22%,?
Cc1ccc2nc(-c3ccccc3Cl)cc(C(=O)Nc3cc(C)on3)c2c1,18µM*,i,9%,i
O=C(Nc1cccc2ccccc12)/C(Cl)=C/c1ccccc1,16µM*,i,-9%,i
Cc1cc(C)nc(N(C#N)Cc2ccc(Cl)cc2)n1,26%[9.22 µM],i,14%,i
O=C(C1COc2ccccc2O1)N1CCN(c2nc3ccccc3s2)CC1 (stereo not given),11µM*,i,7%,i
O=C(Nc1ccccc1)N1CCN(c2nc(-c3ccccc3)ns2)CC1,11µM*,i,-3%,i
CCC(C(=O)Nc1nc(C)c(C)s1)c1ccccc1 (stereo not given),18µM*,?,-2%,i
CN(CCN(C)c1nc(-c2cccs2)nc2ccccc12)C(=O)OC(C)(C)C,·,·,-26%,·
C/C(=N\Nc1cc(C)nc(-c2ccccc2O)n1)c1ccccc1O,11µM*,i,-9%,i
Cc1c(C(=O)N/N=C/c2ccccc2Cl)[nH][nH]c1=O,·,·,·,i
COc1ccc(C2Nc3cccc4cccc(c34)N2)cc1,?,i,-8%,i
COc1ccccc1NC(=O)CSc1nnc(-c2cccc(Cl)c2)o1,18µM*,i,·,i
Cc1ccc(-c2csc(Nc3ccccn3)n2)cc1,3.2µM*,?,-25%,i
COc1ccc(S(=O)(=O)N2CCC(n3c(C)nc4cccnc43)CC2)cc1Cl,-7%,i,·,i
O=C(O)CN(c1cccc(C(F)(F)F)c1)S(=O)(=O)c1ccccc1,-10%,i,-4%,i
CN(C)c1ccc(Nc2ncnc3sc4c(c23)CCCC4)cc1,-10%,i,13%,i
O=C(N/N=C\c1c(O)ccc2ccccc12)c1cncc(Br)c1,19%,?,20µM*,i
Cc1nn(C(=O)c2cccc(F)c2)c(C)c1S(=O)(=O)N1CCOCC1,0%,i,·,i
COc1cccc(C2=CC(=O)C[C@H](c3ccc(F)cc3)C2)c1,?,i,1%,i
O=C(/C=C/c1c(F)cccc1Cl)c1ccc(F)cc1,5%,i,-14%,i
Cc1cccc(-n2c(C)cc(C(=O)C(=O)Nc3nncs3)c2C)c1,?,i,·,i
Cc1ccc(NC(=O)C2CCN(S(=O)(=O)c3ccc4[nH]c5c(c4c3)CCCCC5)CC2)cc1,11%,i,·,i
CC(C)Oc1ccc(CNC(=O)c2cccc(NC(=O)N3CCSc4ncccc43)c2)cc1,13%,i,·,i
Clc1cccc(N2CCN(c3ncnc4c3nc3n4CCCCC3)CC2)c1,18µM*,i,·,?
SMILES,TDP43 rescue,Abeta yeast res,aSyn yeast inh,FUS yeast rescue
COC(=O)c1ccc(C2NC(c3ccc4c(c3)OCO4)=CC(c3ccccc3O)N2)cc1 (stereo not given),·,·,4%,·
O=C(CSc1nnc(-c2ccccc2)n1-c1ccccc1)NN=Cc1ccc(-c2ccccc2)cc1,·,·,·,i
Cc1[nH]c(-c2ccc(F)cc2)cc1C(=O)N1CCN(c2ccc(Cl)cc2)CC1,16µM*,i,?,i
Cn1cc(-c2ccc(C(=O)NCc3cccc(Cl)c3)c3occc23)cn1,5%,i,1%,i
COc1ccc(C2=CC(=O)C[C@H](c3ccc(OC)c(OC)c3)C2)cc1,13%,i,12%,i
COc1ccc([C@H]2CC(=O)C=C(c3ccc(NC(C)=O)cc3)C2)cc1OC,9%,i,2%,i
CCCCCCCCN1C(=O)[C@@H](CC(=O)NCCCN2CCCC2=O)C[C@@]2(C(=O)OC)C1=C[C@H](C(C)C)O[C@@H]2C1CC1,·,·,·,18µM*
CCCc1ccc(C2Sc3ccccc3NC3=C2C(=O)c2ccccc23)cc1 (stereo not given),10%,i,·,i
CC(C)c1ccc(Nc2ncnc3c2nc2n3CCCC2)cc1,14µM*,i,·,i
Cc1c(C(=S)Nc2ccccc2)cnn1-c1ccccc1,16µM*,i,6%,·
Nc1nn(-c2ccccc2)c(N)c1N=Nc1ccccc1F,13µM*,i,-26%,i
CC(C)(C)c1ccc(C2=CC(c3ccccc3F)n3ncnc3N2)cc1 (stereo not given),-3%,i,1%,?
Oc1ccc(Oc2ncc(Cl)cc2Cl)cc1,8.9µM*,i,13%,·
CC1CCCN(C(=O)c2ccc(CSc3nc4ccncc4n3Cc3ccccc3)cc2)C1 (stereo not given),13%,i,·,i
COc1ccc(/C=N/NC(=O)c2ccc(NC(C)=O)cc2)cc1COc1ccc(F)cc1F,9%,i,-4%,25µM*
CCNc1ccc(/C=C/c2ccnc3ccccc23)cc1,·,·,2%,·
CCOc1ccc(CNC(=O)Nc2ccc3c(c2)N(C)C(=O)c2ccccc2S3)cc1,0%,i,·,i
O=C(N/N=C/c1ccc(O)cc1)NC12CC3CC(CC(C3)C1)C2,11µM*,i,-8%,i
O=C1N(Cc2ccccc2Cl)c2ccccc2C1(O)c1c[nH]c2ccccc12 (stereo not given),16µM*,i,·,?
C#CCOCCOCCOCCNc1nc(N2CCN(C(=O)CCCCCCCCCCNC(=O)[C@H](CCCCN)n3cc(C)nn3)CC2)nc(N2CCN(C(=O)CCCCCCCCCCNC(=O)[C@@H]([C@H](C)O)n3cc(C)nn3)CC2)n1,5%,i,0%,11µM*
CCCCc1nc2cc(C(=O)N3CCCC(OCCC)C3)ccc2o1 (stereo not given),14µM*,i,9%,i
O=C1C=C(c2cccc(Cl)c2O)C[C@@H](c2ccc(Cl)cc2)C1,3.2µM*,i,-15%,?
NC(=O)C(OC(=O)CNC(=O)C1CCCCC1)c1ccccc1 (stereo not given),·,·,-3%,·
CSc1ccccc1NC(=O)COC(=O)/C=C/c1ccco1,5µM*,i,1%,i
O=C(CSC1=NNC(c2ccccn2)S1)Nc1ccc(C(F)(F)F)cc1 (stereo not given),15%,?,7.9µM*,i
SMILES,TDP43 rescue,Abeta yeast res,aSyn yeast inh,FUS yeast rescue
Cc1cc(C)nc(N(C#N)CCOc2ccc(Cl)cc2)n1,18µM*,i,-43%,i
O=C(NCc1ccc2c(c1)CCN2C(=O)c1ccc(F)cc1)c1cc2ccccc2[nH]1,32µM*,i,·,i
COC(=O)[C@]12C[C@H](CC(=O)NCC3CCCCC3)C(=O)N(CCC3=CCCCC3)C1=C[C@H](C(C)C)O[C@@H]2C1CC1,·,·,·,i
COc1ccccc1NC(=O)CSc1nc2ccccc2c(=O)n1CCC(=O)NC1CCCCC1,12%,i,·,i
COC(=O)c1ccc(NC(=S)NC(=O)C2CCC2)cc1,?,8.9µM*,-7%,i
COC(=O)CSC1=NS(=O)(=O)c2ccccc21,?,i,?,·
ClCc1nc2ccccc2c2ccccc12,14µM*,i,-1%,i
NC(=S)N/N=C/c1ccc(-c2ccccc2)o1,11µM*,?,10%,i
O=[N+]([O-])c1ccc(C=NN2CCOCC2)s1,11µM*,i,2%,i
O=C(COc1ccc(Cl)cc1Cl)NNC(=S)NC(=O)c1ccco1,18µM*,?,10µM*,i
Nc1ccc2c(c1)C(=O)N(c1cccc3ccccc13)C2=O,14µM*,i,11%,i
